From the supplement of paper PMC6089552
Among all 3,200 compounds or so, about 300 (9.4%) showed activity. For the sample, actives were picked, then their nearest neighbours and some compounds at random.

System: A673/TR/shEF
Experiment: cell viability (LOESS-normalised, relative to median of negative controls) (log2 ratio); higher = more viable cells (less compound effect), active = hit call of the paper (over 3 MAD below the median)
Settings: treatment time: 72 h
Summary of the method: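 A673/TR/shEF Ewing sarcoma cells (1,500 per well, 384-well plates) were grown with or without doxycycline to induce EWS-FLI1 shRNA knockdown, starting 24 h before compounds. Library compounds at two or more concentrations, with DMSO controls, were added for three days. Cell viability was read by CellTiter-Glo luminescence on an Envision reader, then LOESS-corrected per plate, divided by the median of negative controls and log2-transformed. Hits were wells at least three median absolute deviations from the median of all screened wells.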

[1] = 0.25 µM, library screen: screen1, EWS-FLI1 expression: high (no doxycycline)
[2] = 0.25 µM, library screen: screen1, EWS-FLI1 expression: low (doxycycline-induced shRNA knockdown)
[3] = 2.5 µM, library screen: screen1, EWS-FLI1 expression: high (no doxycycline)
[4] = 2.5 µM, library screen: screen1, EWS-FLI1 expression: low (doxycycline-induced shRNA knockdown)
[5] = 0.25 µM, library screen: screen2, EWS-FLI1 expression: high (no doxycycline)
[6] = 0.25 µM, library screen: screen2, EWS-FLI1 expression: low (doxycycline-induced shRNA knockdown)
[7] = 2.5 µM, library screen: screen2, EWS-FLI1 expression: high (no doxycycline)
[8] = 2.5 µM, library screen: screen2, EWS-FLI1 expression: low (doxycycline-induced shRNA knockdown)
[9] = 0.103 µM, library screen: screen3, EWS-FLI1 expression: high (no doxycycline)
[10] = 0.103 µM, library screen: screen3, EWS-FLI1 expression: low (doxycycline-induced shRNA knockdown)
[11] = 0.308 µM, library screen: screen3, EWS-FLI1 expression: high (no doxycycline)
[12] = 0.308 µM, library screen: screen3, EWS-FLI1 expression: low (doxycycline-induced shRNA knockdown)
[13] = 0.926 µM, library screen: screen3, EWS-FLI1 expression: high (no doxycycline)
[14] = 0.926 µM, library screen: screen3, EWS-FLI1 expression: low (doxycycline-induced shRNA knockdown)
[15] = 2.8 µM, library screen: screen3, EWS-FLI1 expression: high (no doxycycline)
[16] = 2.8 µM, library screen: screen3, EWS-FLI1 expression: low (doxycycline-induced shRNA knockdown)
[17] = 8.3 µM, library screen: screen3, EWS-FLI1 expression: high (no doxycycline)
[18] = 8.3 µM, library screen: screen3, EWS-FLI1 expression: low (doxycycline-induced shRNA knockdown)
[19] = 25 µM, library screen: screen3, EWS-FLI1 expression: high (no doxycycline)
[20] = 25 µM, library screen: screen3, EWS-FLI1 expression: low (doxycycline-induced shRNA knockdown)

Measured: cell viability (log2)

CC(=O)O[C@H]1C[C@@H](OC(C)=O)C(C)(C)C2CC(=O)[C@]3(C)C(CC[C@@]4(C)[C@H](C(=O)O)OC(=O)C5OC543)[C@]21C (stereo partly drawn)
inactive: [1] 0.123 | [2] 0.114 | [3] 0.0482 | [4] 0.118

CCC(=O)NCC1OC(n2cnc3c(NCc4ccccc4)ncnc32)C(O)C1O (stereo not drawn)
inactive: [5] 0.0412 | [6] 0.0737 | [7] 0.224 | [8] 0.113

COC(=O)C[C@H]1C(C)(C)C(=O)[C@@H]2CC3=C4CC(OC)O[C@@H](c5ccoc5)[C@]4(C)CCC3[C@@]1(C)C2=O (stereo partly drawn)
inactive: [1] 0.115 | [2] 0.14 | [3] 0.0882 | [4] 0.172

COc1ccc(-c2coc3cc(OC(C)=O)cc(OC(C)=O)c3c2=O)cc1
inactive: [1] 0.0854 | [2] -0.00831 | [3] 0.156 | [4] 0.114

COc1c(O)cc2occ(-c3ccc(O)cc3)c(=O)c2c1O
inactive: [1] 0.15 | [2] 0.0261 | [3] 0.0979 | [4] 0.0895

CC(=O)O[C@H]1CC[C@]2(C)[C@H]3CC=C4[C@@H]5CC(C)(C)CC[C@]5(C(=O)O)CC[C@@]4(C)[C@]3(C)CC[C@H]2C1(C)C
inactive: [1] 0.0325 | [2] 0.0553 | [3] 0.0391 | [4] 0.0458

Cc1nnc(C(C)C)n1C1C[C@H]2CC[C@@H](C1)N2CC[C@H](NC(=O)C1CCC(F)(F)CC1)c1ccccc1 (stereo partly drawn)
inactive: [9] 0.00773 | [10] 0.0537 | [11] 0.179 | [12] 0.0864 | [13] 0.11 | [14] 0.0142 | [15] 0.152 | [16] 0.0241 | [17] 0.00455 | [18] 0.0886 | [19] 0.0767 | [20] 0.0769

C=C1C(=O)OC2CC1C(OC(C)=O)C/C(C)=C/CC/C(C)=C\CCC2(C)O (stereo not drawn)
inactive: [1] 0.18 | [2] 0.0249 | [3] 0.0625 | [4] -0.139

O=C1c2ccc(O)cc2OC(c2cc(O)c(O)c(O)c2)C1O (stereo not drawn)
inactive: [1] 0.0896 | [2] 0.0484 | [3] 0.165 | [4] 0.11

Nc1nc(Cl)nc2c1ncn2[C@@H]1O[C@H](COP(=O)(O)OP(=O)(O)OP(=O)(O)O)[C@H](O)C1O (stereo partly drawn)
inactive: [5] 0.146 | [6] 0.0571 | [7] 0.0213 | [8] 0.0355

Nc1ncnc2c1ncn2[C@H]1C[C@H](O)[C@@H](CO)O1
inactive: [1] 0.0888 | [2] 0.137 | [3] 0.0495 | [4] 0.162

OC[C@H]1O[C@@H](n2cnc3c(NC4CCCC4)nc(Cl)nc32)[C@H](O)[C@@H]1O
inactive: [5] 0.143 | [6] 0.038 | [7] 0.169 | [8] 0.0636

Nc1nc(Cl)nc2c1ncn2[C@@H]1O[C@H](CO)[C@@H](O)[C@@H]1F
inactive: [9] 0.0438 | [10] 0.0567 | [11] 0.104 | [12] 0.0694 | [13] -0.027 | [14] 0.0481 | [16] 0.0753 | [18] -0.0627
active: [15] -0.287 | [17] -1.27 | [19] -3.63 | [20] -0.69

Nc1nc(Cl)nc2c1ncn2[C@H]1C[C@H](O)[C@@H](CO)O1
inactive: [9] 0.0389 | [10] -0.0254 | [11] 0.0133 | [12] 0.0217 | [13] 0.0147 | [14] 0.0591 | [15] -0.0664 | [16] 0.0972 | [18] -0.0455
active: [17] -0.402 | [19] -1.32 | [20] -0.402

Nc1nc(Cl)nc2c1ncn2[C@@H]1O[C@H](CO)[C@@H](O)[C@H]1O
inactive: [5] 0.323 | [6] 0.0766 | [7] 0.0971 | [8] -0.0176

CC1(NCC(O)COc2cccc3[nH]ccc23)CCC(C(C)(C)NC(=O)CBr)CC1 (stereo not drawn)
inactive: [5] 0.126 | [6] 0.0547 | [7] 0.106 | [8] 0.0182

CCOc1c(Br)cc(C=C(C#N)c2nn(-c3ccccc3)c(N)c2C#N)cc1OC
inactive: [1] 0.0856 | [2] 0.124 | [3] 0.0719 | [4] 0.193

CCOC(=O)c1c[nH]c2c(C)cccc2c1=O
inactive: [1] 0.111 | [2] 0.0771 | [3] 0.1 | [4] -0.0609

CC[C@H]1OC(=O)[C@H](C)[C@@H](O[C@H]2C[C@@](C)(OC)[C@@H](O)[C@H](C)O2)[C@H](C)[C@@H](O[C@@H]2O[C@H](C)C[C@H](N(C)C)[C@H]2O)[C@](C)(O)C[C@@H](C)[C@@H]2N[C@@H](COCCOC)OC([C@H]2C)[C@]1(C)O
inactive: [1] 0.163 | [2] 0.065 | [3] 0.143 | [4] 0.0253

COc1cc(O)c2c(=O)c(-c3ccc(O)cc3)coc2c1
inactive: [1] -0.0342 | [2] 0.0164 | [3] 0.131 | [4] 0.0327

O=C1CCCCC/C=C\CCCCCCCCO1
inactive: [1] -0.00728 | [2] 0.0186 | [3] 0.143 | [4] 0.0924

CCCCCCCCCCCCCCCCCC(=O)NCC(COP(=O)([O-])OCC[N+](C)(C)C)OC (stereo not drawn)
inactive: [5] 0.255 | [6] 0.0758 | [7] 0.173 | [8] 0.0504

Cc1cc(Nc2cc(CN3CCOCC3)c3nc(C)c(Cc4ccc(Cl)cc4F)n3n2)n[nH]1
inactive: [9] 0.0112 | [10] 0.0393 | [11] -0.00623 | [12] -0.00356 | [13] -0.0578 | [14] 0.0432 | [16] -0.0123
active: [15] -0.183 | [17] -0.442 | [18] -0.142 | [19] -1.04 | [20] -0.863

COc1c2ccoc2c(OC)c2oc(=O)ccc12
inactive: [1] 0.157 | [2] -0.0309 | [3] 0.197 | [4] 0.0899

CC1Cc2ccccc2N1C(=S)Nc1ccc2nccnc2c1 (stereo not drawn)
inactive: [1] 0.139 | [2] 0.113 | [3] 0.133 | [4] 0.0139

CC[C@H](C)C(=O)O[C@H]1CCC=C2C=C[C@H](C)[C@H](CC[C@@H]3C[C@@H](O)CC(=O)O3)[C@H]21
inactive: [1] 0.147 | [2] 0.00215 | [5] 0.167 | [6] 0.108 | [3] 0.0603 | [4] -0.0998 | [7] 0.145 | [8] 0.0674

CC[C@H](C)C(=O)O[C@H]1C[C@@H](C)C=C2C=C[C@H](C)[C@H](CC[C@@H]3C[C@@H](O)CC(=O)O3)[C@H]21
inactive: [1] 0.0174 | [2] -0.0358 | [3] 0.109 | [4] 0.0431

CCC(C)(C)C(=O)O[C@H]1C[C@@H](C)C=C2C=C[C@H](C)[C@H](CC[C@@H]3C[C@@H](O)CC(=O)O3)[C@H]21
inactive: [9] 0.14 | [10] 0.05 | [1] 0.0551 | [2] -0.0746 | [11] 0.153 | [12] 0.105 | [13] 0.0408 | [14] 0.0447 | [3] 0.0209 | [4] -0.321 | [15] 0.107 | [16] -0.0366 | [17] -0.0829 | [18] -0.13
active: [19] -1.27 | [20] -1.32

COCCn1c2c([n+](Cc3cnccn3)c1C)C(=O)c1ccccc1C2=O
active: [9] -3.94 | [10] -2.36 | [11] -3.88 | [12] -4.02 | [13] -3.96 | [14] -4.06 | [15] -4.31 | [16] -4.17 | [17] -4.31 | [18] -4.28 | [19] -4.31 | [20] -4.3

CC(=O)OCC(=O)[C@@]1(O)CC[C@H]2[C@@H]3CC[C@@H]4C[C@H](O)CC[C@]4(C)[C@H]3C(=O)C[C@@]21C
inactive: [1] 0.128 | [2] 0.0697 | [3] 0.109 | [4] -0.0114

COc1ccc(-c2cc(=O)c3ccccc3o2)cc1OC
inactive: [1] -0.0122 | [2] 0.00789 | [3] 0.068 | [4] 0.128

C=CC(C1=CC(=O)C(OC)=CC1=O)c1ccccc1 (stereo not drawn)
inactive: [1] 0.0774 | [2] 0.000535 | [3] 0.158 | [4] 0.101

C=CC(C1=CC(=O)C(OC)=CC1=O)c1ccc(OC)cc1 (stereo not drawn)
inactive: [1] 0.133 | [2] 0.135 | [3] 0.157 | [4] 0.265

C=C[C@@H](C1=CC(=O)C(OC)=C(OC)C1=O)c1ccccc1
inactive: [2] 0.026 | [3] -0.00361 | [4] 0.0945
active: [1] -0.165

COc1ccc(C2C3=C(CC(C)(C)CC3=O)OC3=C2C(=O)CC(C)(C)C3)cc1[N+](=O)[O-]
inactive: [1] 0.06 | [2] 0.0112 | [3] 0.134 | [4] -0.00188

CC1=C(O)C(=O)C(C(C)C)CC1 (stereo not drawn)
inactive: [1] 0.0674 | [2] 0.0473 | [3] 0.0636 | [4] 0.0767

COc1ccc(C2CC(=O)c3c(OC)cc(O)cc3O2)cc1 (stereo not drawn)
inactive: [1] 0.0309 | [2] -0.00204 | [3] -0.0215 | [4] 0.0561

CC1=C2[C@H]3OC(=O)[C@@H](C)[C@@H]3[C@@H](O)C[C@@]2(C)C=CC1=O
inactive: [1] 0.026 | [2] 0.0292 | [3] 0.113 | [4] 0.0749
